Measured values taken from PubChem BioAssay AID2177 (The Scripps Research Institute Molecular Screening Center, 2009).
About 1,200 (0.38%) of roughly 320,000 compounds were called active. This is one part of a sample in which actives are shown more often than they occur.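 Rule for the calls: active = inhibition above the screen-wide mean plus 3 SD, limit set per campaign (cut at about 26% in these data); inactive = the rest.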

Target: Acyl-protein thioesterase 2 (Homo sapiens) (UniProt O95372)
Experiment: inhibition of human lysophospholipase 2 – biochemical, fluorescence polarization, FP-Rh probe ABPP, counter-screen for PME1 inhibitor project, primary screen (AID 2177);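 note: 0% = LYPLA2 with DMSO and 100% = wells lacking LYPLA2 enzyme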
Conditions: recombinant LYPLA2, FP-Rh probe fluorescence polarization; at 5.9 µM; active compounds read high

Chain of Acyl-protein thioesterase 2 (Homo sapiens) (O95372 whole entry, looked up): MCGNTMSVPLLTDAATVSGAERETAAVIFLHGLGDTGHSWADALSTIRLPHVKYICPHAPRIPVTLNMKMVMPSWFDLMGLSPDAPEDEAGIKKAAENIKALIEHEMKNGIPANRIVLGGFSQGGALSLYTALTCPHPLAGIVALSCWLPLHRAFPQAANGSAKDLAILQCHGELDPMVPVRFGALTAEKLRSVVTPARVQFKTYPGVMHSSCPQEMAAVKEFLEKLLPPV

SMILES	inhibition
Cc1cc(C)n(CC(=O)Nc2ccc([N+](=O)[O-])cc2)n1	-3.9% (inactive)
O=C(Nc1ccc(N2CCN(C(=O)c3ccccc3)CC2)c(Cl)c1)c1ncn[nH]1	14.6% (inactive)
O=C(Nc1ccc(N2CCN(C(=O)c3cccs3)CC2)cc1)c1cccnc1Cl	35.9% (active)
CCOc1ccc(NC(=O)CN(C)C(=O)CCSc2ccc(F)cc2)cc1OCC	6.29% (inactive)
Cc1ccc(/C=C/C(=O)OCC(=O)Nc2cccnc2Cl)cc1	7.22% (inactive)
O=C(CSc1nnc(-c2ccc([N+](=O)[O-])cc2)o1)Nc1ccccn1	0.49% (inactive)
CC(C)OCCCNC(=O)CN1C(=O)/C(=C/c2ccccc2F)Oc2ccccc21	-0.43% (inactive)
CCN(C(=O)C1CCCN(c2nc(-c3ccc(OC)cc3)no2)C1)c1ccc(OC)cc1 (stereo not drawn)	1.52% (inactive)
Cc1cccc(OCC(O)CN2CCN(CCN3C(=O)c4cccc5cccc(c45)C3=O)CC2)c1C (stereo not drawn)	31.6% (active)
CCC(=O)c1ccc(OCC(O)CN2CCN(c3cccc(C(F)(F)F)c3)CC2)cc1 (stereo not drawn)	64.8% (active)
Cc1scc(C(=O)NNC(=S)NCC(C)C)c1C	8.57% (inactive)
O=C(COc1ccccc1)Nc1ccc(N2CCN(C(=O)c3cccs3)CC2)cc1	7.89% (inactive)
O=C(Nc1ccc(N2CCN(C(=O)c3ccccc3)CC2)c(Cl)c1)c1cccnc1	27.9% (active)
CCN(CC)c1ccc(C(=O)Nn2c(C)nc3ccccc3c2=O)cc1	4.7% (inactive)
O=C(c1cc(-c2ccc(Cl)cc2)on1)N1CCN(c2ccccc2)CC1	31.3% (active)
NS(=O)(=O)c1ccc(N=Nc2c(O)[nH]c3ccc(Br)cc23)cc1	1.06% (inactive)
O=C(CSCc1ccc([N+](=O)[O-])cc1)Nc1cccc(C(=O)Nc2ccccc2C(=O)O)c1	-6.72% (inactive)
COc1ccc(S(=O)(=O)N2CCOCC2)cc1NC(=O)Cc1c(F)cccc1Cl	-4.41% (inactive)
CN1CCN(c2ccc(S(=O)(=O)N3CCOCC3)cc2NC(=O)CCc2ccccc2)CC1	6.09% (inactive)
COc1ccc(C2(CNC(=O)C(c3ccccc3)c3ccccc3)CCOCC2)cc1OC	0.76% (inactive)

SMILES	inhibition
c1ccc(-c2ccnc3nc(-n4cccc4)nn23)cc1	5.32% (inactive)
COc1ccc(N2CCN(C(=O)c3ccc4c(Cl)c5c(nc4c3)CCCC5)CC2)cc1	7.7% (inactive)
O=C(c1ccc2c(c1)OCO2)N1CCOCC1	2.23% (inactive)
Cn1cc(CNC(=O)c2ccc(OC3CCN(Cc4ccccn4)CC3)cc2)cn1	11% (inactive)
Cc1cccc(C(=O)NC(=S)N2CCN(c3ccc([N+](=O)[O-])cc3)CC2)c1	0.8% (inactive)
COc1ccc(-c2nc(CS(=O)CC(=O)NCc3ccccc3)c(C)o2)cc1OC (stereo not drawn)	0.93% (inactive)
COCCn1c(SCC(=O)c2[nH]c(C)c(C(C)=O)c2C)nc2ccccc2c1=O	-1.43% (inactive)
CCOC(=O)c1cc(NC(=O)SCC(=O)O)c(C)nc1C	4.19% (inactive)
COc1ccc(CCNc2nc(-c3cccc(NC(C)=O)c3)cs2)cc1OC	31.9% (active)
O=C(c1cc(-c2ccc(F)cc2)on1)N1CCN(c2ccc(F)cc2)CC1	8.86% (inactive)
CCOC(=O)CSc1nc2ccc(C)cc2n2cnnc12	-0.15% (inactive)
CCc1nnc(NC(=O)CSc2nnnn2-c2cccc(C(C)=O)c2)s1	0.16% (inactive)
Cc1ccc(C(c2sc3nc(C)nn3c2O)N2CCN(c3ccccc3)CC2)cc1 (stereo not drawn)	1.64% (inactive)
COc1ccc(NC(=O)NCCN2CCN(c3ccc(C)cc3)CC2)c(Cl)c1	-3.78% (inactive)
Cc1ccccc1NC(=O)CSC1=NCCN1	0.07% (inactive)
COc1ccc(N2CCN(C(=O)COc3ccc4c(C)cc(=O)oc4c3)CC2)cc1	11.7% (inactive)
COC(=O)c1ccccc1NC(=O)CN(Cc1ccccc1)S(C)(=O)=O	-8.82% (inactive)
CC(C)NC(=O)CSc1nnc(COc2ccccc2Cl)o1	1.63% (inactive)
CSc1cccc(NC(=O)CN2C(=O)COc3ccc(S(=O)(=O)N4CCOCC4)cc32)c1	35.7% (active)
COc1cccc(NC(=O)c2ccc(Cn3cc([N+](=O)[O-])cn3)o2)c1	4.62% (inactive)

SMILES	inhibition
COc1ccccc1CNC(=O)C1CCN(S(=O)(=O)c2ccc3c(c2)CC(C)N3C(=O)C2CC2)CC1 (stereo not drawn)	14.5% (inactive)
O=C(CN1CCN(C(=O)c2ccco2)CC1)Nc1ccc2c(c1)OCO2	-2.14% (inactive)
COCCOC(=O)c1sc(=S)n(CCOC)c1N	34.7% (active)
COc1cc(C(=O)NCc2ccc3c(c2)cc(C)n3C)cc(OC)c1OC	6.1% (inactive)
COc1ccc(NC(=O)CN2C(=O)COc3ccc(S(=O)(=O)N4CCOCC4)cc32)cc1	7% (inactive)
O=C1C2C3C=CC(C3)C2C(=O)N1c1ccc(-c2nc3ccccc3c(=O)o2)cc1 (stereo not drawn)	1.58% (inactive)
CCN(CC)c1ccc(C(=O)NNC(=O)CCc2nc3ccccc3c(=O)[nH]2)cc1	26.9% (active)
CN(CCC(=O)Nc1cc(S(=O)(=O)N(C)C)ccc1Cl)CC(=O)Nc1ccc(F)cc1	-4.23% (inactive)
COc1ccccc1C(=O)NC(CCSC)C(=O)NNC(=O)c1ccccc1C (stereo not drawn)	-3.19% (inactive)
CN(CCc1ccccn1)C(=O)c1ccc(OC2CCN(CCc3ccccc3)CC2)cc1	33.7% (active)
COc1cccc(C(=O)Nc2nnc(S(=O)(=O)N3CCOCC3)s2)c1	-0.08% (inactive)
CC(C)N(Cc1ccccc1)C(=O)COC(=O)c1ccccc1SCC(=O)N1CCCC1	1.65% (inactive)
O=C(Nc1ccccc1N1CCOCC1)c1ccncc1	-4.72% (inactive)
Cc1ccccc1N1CCN(CCCOc2ccc3c(C)cc(=O)oc3c2)CC1	15.9% (inactive)
COc1ccc(CN(C)C(=O)Cc2ccsc2)c(OC)c1OC	4.71% (inactive)
O=C1/C(=C\c2ccccc2Cl)SC(=S)N1CCC(=O)N1CCCc2ccccc21	-1.32% (inactive)
COc1ccc(C(C#N)Nc2ccc(C)cc2)cc1 (stereo not drawn)	29.2% (active)
O=C(CCN1CCCO1)N1CCCC(N2CCN(c3cccc(C(F)(F)F)c3)CC2)C1 (stereo not drawn)	4.25% (inactive)
